In PubChem BioAssay AID1851 (National Center for Advancing Translational Sciences (NCATS), 2009):
Screen size: about 16,000 compounds; about 5,100 (32%) were called active. About 25% were inconclusive and are not listed. Some of the results follow. Values without a mark were called inactive. Calls come from the whole dose curve; as a rule, active = well fitted curve in the direction sought with a large enough effect; inconclusive = small, poorly fitted or top-dose-only effect, or effect the other way; inactive = no such curve, though single readings can be large or run the other way.

Biological target: Cytochrome P450 3A4 (Homo sapiens) (UniProt P08684)
Sequence (P08684 whole entry, looked up): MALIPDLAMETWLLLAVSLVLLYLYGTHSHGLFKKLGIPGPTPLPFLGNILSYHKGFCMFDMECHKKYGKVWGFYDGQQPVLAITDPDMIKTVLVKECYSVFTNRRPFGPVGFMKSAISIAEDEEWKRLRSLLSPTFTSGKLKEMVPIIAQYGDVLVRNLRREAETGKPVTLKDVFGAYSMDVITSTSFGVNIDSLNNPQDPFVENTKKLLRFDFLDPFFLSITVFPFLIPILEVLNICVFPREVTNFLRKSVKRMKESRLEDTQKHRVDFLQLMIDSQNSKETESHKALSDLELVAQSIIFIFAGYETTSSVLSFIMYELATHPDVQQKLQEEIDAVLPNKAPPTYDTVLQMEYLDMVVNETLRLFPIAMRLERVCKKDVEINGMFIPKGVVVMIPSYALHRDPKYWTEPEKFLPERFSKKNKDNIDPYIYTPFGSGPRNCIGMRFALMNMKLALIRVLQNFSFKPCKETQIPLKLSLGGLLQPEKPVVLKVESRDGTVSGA
Assay: Cytochrome panel assay with activity outcomes
Settings: recombinant CYP, pro-luciferin dealkylation, luminescence, p450-cyp3a4; series mostly up to 57.1 µM; activity, negative = inhibition: at the top concentration
% is set by controls: 0 for no effect and ±100 for the full control effect.

SMILES | activity, negative = inhibition | AC50
Cc1cnc(CNc2ncnc3ccc(-c4ccccc4Cl)cc23)cn1 |  | 2.51 µM (active)
C[C@@H]1CC[C@@H]2C(=O)N3[C@@H](CC[C@@H](C)[C@@H]3c3ccc(-c4ccco4)cc3)C(=O)N2[C@H]1c1ccc(-c2ccco2)cc1 | -15.7% [at 11.4 µM] | 
O=C(Nc1ccnc(-c2cccnc2)n1)c1cccc(Cl)c1Cl |  | 4.47 µM (active)
O=S(=O)(c1ccccc1)N1CCC2(CCCN(c3cccc(-c4ccccc4)c3)C2)CC1 |  | 3.98 µM (active)
CCCCn1cnc2c(c(CC#N)nn2-c2ccccc2)c1=N | -13.4% [at 11.4 µM] | 
O=C(CN1C(=O)C2C3C=CC(C3)C2C1=O)Nc1ccc2c(c1)OCCO2 (stereo unspecified) |  | 25.1 µM (active)
CCOc1ccc(NC(=O)CCNS(=O)(=O)c2ccc3c(c2)c(=O)n(C)c(=O)n3C)cc1 |  | 14.1 µM (active)
C[C@@H](C(=O)NCc1ccccn1)[C@@H]1C[C@@]1(C)[C@@H](NC(=O)OCc1ccccc1)c1ccccc1 |  | 10 µM (active)
COc1ccc(C(=O)NCCCN2CCOCC2)cc1OC | -3.95% | 
C=CC[C@@H]1C=C[C@H](ON=C(C)C)[C@H](CO)O1 | -13.4% [at 11.4 µM] | 
CCN(CC(=O)Nc1ccc([N+](=O)[O-])cc1OC)c1ccccc1 |  | 12.6 µM (active)
CCCn1cnc2c(SCC(=O)O)nc(N)nc21 | -4.33% [at 11.4 µM] | 
COc1ccccc1-c1cncnc1NCc1cccnc1 |  | 0.501 µM (active)
O=C(c1cccs1)n1nc(-c2ccc(Cl)cc2)nc1NCc1ccco1 | -4.78% [at 2.29 µM] | 
CCOc1nc(NCCc2ccc(OC)c(OC)c2)nc(NC(C)(C)CO)n1 |  | 11.2 µM (active)
O=C(NC(NCc1ccccc1)C(Cl)(Cl)Cl)c1cccnc1 (stereo unspecified) |  | 12.6 µM (active)
N#Cc1cc(-c2ccc(Cl)cc2)cnc1Sc1ccccc1 | -8.46% | 
CCN(CC)c1ccc(N2C(=O)/C(=C\c3cccnc3)SC2=S)cc1 | -14.7% [at 2.29 µM] | 
O=C(O)CSCCc1ccccc1 | 0.346% [at 11.4 µM] | 
O=C1[C@H]2[C@H]3[C@H](O)[C@H](O)C/C(=N/OCc4ccccc4)[C@H]3CC[C@@H]2C(=O)N1C[C@@H]1CCCO1 | -11.3% [at 11.4 µM] | 
c1ccc(C(c2ccccc2)N2CC[C@@]3(CCCNC3)C2)cc1 |  | 7.94 µM (active)
Cc1ccccc1-c1cc(NCc2ccccc2)ncn1 | 5.2% | 
O=C(Oc1ccccc1)N1CCC[C@@]2(CCN(c3ccccn3)C2)C1 |  | 10 µM (active)
NCCCCN | 6.31% | 

SMILES | activity, negative = inhibition | AC50
CCOC(=O)CNc1c(-c2ccccc2)nc2ccc(Cl)cn12 | 21.3% | 
COc1ccc(C[N+](C)(C)N)cc1OC | -9.55% [at 11.4 µM] | 
CON1C(=O)C(=O)N(OC)C2CCCCC21 (stereo unspecified) | 2.41% | 
O=S(=O)(c1ccccc1)N1CCC2(CCCN(C(c3ccccc3)c3ccccc3)C2)CC1 |  | 2 µM (active)
Nc1ccc(N2C(=O)c3ccccc3C2=O)c(Cl)c1 |  | 15.8 µM (active)
Cc1cccc2nc(C(F)(F)F)nc(=O)n12 | 0.743% [at 2.29 µM] | 
O=C(NCCc1c[nH]c2ccccc12)C1CCN(c2nnc(N3CCCC3=O)s2)CC1 |  | 8.91 µM (active)
CCNC(=S)NNC(=O)c1cc(C2CC2)nc2ccccc12 | -10.5% [at 2.29 µM] | 
CCCCCCCCCCCCCCCCCCc1ccc(C(=O)/C=C\C(=O)O)cc1 | -8.11% | 
O=C(O)c1cccc(CN2CCCCC2)c1 | -0.758% [at 11.4 µM] | 
O=C(NCC1CCCO1)C(c1cccnc1)N(C(=O)Cc1cccs1)c1cccnc1 (stereo unspecified) | -17.2% [at 2.29 µM] | 
CNC(=O)c1sc(SC)cc1-c1ccc(Cl)cc1 | -8.38% | 
O=C(CCCn1c(=S)[nH]c2ccc(Br)cc2c1=O)N1CCN(c2ccccn2)CC1 |  | 1.26 µM (active)
CC(C)(S)[C@H](N)C(=O)O | -0.648% [at 11.4 µM] | 
CCOC(=O)c1[nH]c(C(=O)O)c(CCN(CC)CC)c1C | -2.71% | 
CC1(C)Oc2cc(N)c([N+](=O)[O-])cc2O1 | -22% | 
N#C[C@H]1CN[C@H](N)N[C@@H]1N | -6.92% [at 11.4 µM] | 
O=C(O)[C@H]1CN[C@H](C(=O)O)C1 | 0.628% | 
O=C(NCCCN1CCCC1=O)c1ccc(CNS(=O)(=O)c2ccc(F)cc2)cc1 | -13.5% [at 11.4 µM] | 
O=C(Nc1ccc2nc(-c3ccc(Br)o3)[nH]c2c1)c1ccco1 |  | 14.1 µM (active)
COCCn1nc2cc(C(=O)NCc3cc(C(F)(F)F)cc(C(F)(F)F)c3)ccc2c1OC | 10.6% [at 2.29 µM] | 
FC(F)(F)c1cc(-c2ccco2)nc(NCc2cccs2)n1 |  | 25.1 µM (active)
C[C@H](N[C@@H](C)COc1ccccc1)[C@H](O)c1ccc(O)cc1 | -12.4% [at 25.6 µM] | 
